Reference: the supplement of paper PMC11732987, “Enantioselective OTUD7B fragment discovery through chemoproteomics screening and high-throughput optimisation” (Communications Chemistry, 2025)

What was measured:
Assay in all cases: log2 ratio of Biotin-Ahx-Ub-VS probe labelling (fragment/DMSO); higher = less target engagement (more negative = stronger competition), active = hit call of the paper (q ≤ 0.05, log2 ratio ≤ -1)
Settings in all cases: compound concentration: 200 uM; treatment time: 3 h
USP42 = target: T1, USP42 (UniProt Q9H9J4)
T1 sequence (whole entry): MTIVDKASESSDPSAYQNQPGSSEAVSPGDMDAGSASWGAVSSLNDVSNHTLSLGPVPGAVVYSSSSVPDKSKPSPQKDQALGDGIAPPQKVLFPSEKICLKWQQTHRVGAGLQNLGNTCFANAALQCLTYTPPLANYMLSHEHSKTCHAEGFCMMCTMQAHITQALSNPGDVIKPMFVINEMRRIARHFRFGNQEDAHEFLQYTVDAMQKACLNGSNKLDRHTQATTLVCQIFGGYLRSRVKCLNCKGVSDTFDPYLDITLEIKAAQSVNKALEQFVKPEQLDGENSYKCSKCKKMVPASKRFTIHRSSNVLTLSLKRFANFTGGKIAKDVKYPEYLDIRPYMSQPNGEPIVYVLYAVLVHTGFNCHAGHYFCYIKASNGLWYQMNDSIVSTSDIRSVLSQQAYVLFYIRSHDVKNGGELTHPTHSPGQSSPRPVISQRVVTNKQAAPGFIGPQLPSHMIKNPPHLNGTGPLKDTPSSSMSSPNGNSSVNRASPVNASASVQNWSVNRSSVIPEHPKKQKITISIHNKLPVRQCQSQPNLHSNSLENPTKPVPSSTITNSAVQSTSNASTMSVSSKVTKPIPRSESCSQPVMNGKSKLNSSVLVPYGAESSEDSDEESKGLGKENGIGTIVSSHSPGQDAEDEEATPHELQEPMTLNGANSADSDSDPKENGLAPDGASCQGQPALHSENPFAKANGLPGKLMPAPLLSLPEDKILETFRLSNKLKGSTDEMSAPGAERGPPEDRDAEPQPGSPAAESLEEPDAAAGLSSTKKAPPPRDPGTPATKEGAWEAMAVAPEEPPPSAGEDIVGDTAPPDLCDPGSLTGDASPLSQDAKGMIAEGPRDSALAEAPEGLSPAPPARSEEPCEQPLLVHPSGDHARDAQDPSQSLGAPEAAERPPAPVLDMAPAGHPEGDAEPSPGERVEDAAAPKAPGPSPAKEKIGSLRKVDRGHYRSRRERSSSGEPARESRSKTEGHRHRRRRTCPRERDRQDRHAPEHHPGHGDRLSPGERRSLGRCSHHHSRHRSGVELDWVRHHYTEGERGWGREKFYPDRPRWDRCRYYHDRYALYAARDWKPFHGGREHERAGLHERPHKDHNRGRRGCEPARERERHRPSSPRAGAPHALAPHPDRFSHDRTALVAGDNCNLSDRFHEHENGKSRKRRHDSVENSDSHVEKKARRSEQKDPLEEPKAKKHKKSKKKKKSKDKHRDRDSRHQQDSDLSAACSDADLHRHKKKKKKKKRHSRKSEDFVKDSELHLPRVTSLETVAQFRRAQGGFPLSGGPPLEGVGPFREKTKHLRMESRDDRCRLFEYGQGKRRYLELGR
How it was run: (§1)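 HEK293T lysate (495 µg per sample, in Tris/CHAPS/IGEPAL buffer with protease inhibitors) was treated in triplicate with fragment at 200 µM or with DMSO for 3 h. It was then treated with Biotin-Ahx-Ub-VS (0.5 µM final) for 1 h. Labelled DUBs were NeutrAvidin-enriched, digested with LysC and trypsin, and run by diaPASEF LC-MS/MS. Spectronaut label-free quantities were global-median-normalised. Values are average log2 ratios fragment/DMSO by unpaired t-test, using proteins with ≥2 unique peptides.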

USP46 = USP46 (UniProt P62068)
How it was run: as §1

USP47 = target: T2, USP47 (UniProt Q96K76)
T2 sequence (whole entry): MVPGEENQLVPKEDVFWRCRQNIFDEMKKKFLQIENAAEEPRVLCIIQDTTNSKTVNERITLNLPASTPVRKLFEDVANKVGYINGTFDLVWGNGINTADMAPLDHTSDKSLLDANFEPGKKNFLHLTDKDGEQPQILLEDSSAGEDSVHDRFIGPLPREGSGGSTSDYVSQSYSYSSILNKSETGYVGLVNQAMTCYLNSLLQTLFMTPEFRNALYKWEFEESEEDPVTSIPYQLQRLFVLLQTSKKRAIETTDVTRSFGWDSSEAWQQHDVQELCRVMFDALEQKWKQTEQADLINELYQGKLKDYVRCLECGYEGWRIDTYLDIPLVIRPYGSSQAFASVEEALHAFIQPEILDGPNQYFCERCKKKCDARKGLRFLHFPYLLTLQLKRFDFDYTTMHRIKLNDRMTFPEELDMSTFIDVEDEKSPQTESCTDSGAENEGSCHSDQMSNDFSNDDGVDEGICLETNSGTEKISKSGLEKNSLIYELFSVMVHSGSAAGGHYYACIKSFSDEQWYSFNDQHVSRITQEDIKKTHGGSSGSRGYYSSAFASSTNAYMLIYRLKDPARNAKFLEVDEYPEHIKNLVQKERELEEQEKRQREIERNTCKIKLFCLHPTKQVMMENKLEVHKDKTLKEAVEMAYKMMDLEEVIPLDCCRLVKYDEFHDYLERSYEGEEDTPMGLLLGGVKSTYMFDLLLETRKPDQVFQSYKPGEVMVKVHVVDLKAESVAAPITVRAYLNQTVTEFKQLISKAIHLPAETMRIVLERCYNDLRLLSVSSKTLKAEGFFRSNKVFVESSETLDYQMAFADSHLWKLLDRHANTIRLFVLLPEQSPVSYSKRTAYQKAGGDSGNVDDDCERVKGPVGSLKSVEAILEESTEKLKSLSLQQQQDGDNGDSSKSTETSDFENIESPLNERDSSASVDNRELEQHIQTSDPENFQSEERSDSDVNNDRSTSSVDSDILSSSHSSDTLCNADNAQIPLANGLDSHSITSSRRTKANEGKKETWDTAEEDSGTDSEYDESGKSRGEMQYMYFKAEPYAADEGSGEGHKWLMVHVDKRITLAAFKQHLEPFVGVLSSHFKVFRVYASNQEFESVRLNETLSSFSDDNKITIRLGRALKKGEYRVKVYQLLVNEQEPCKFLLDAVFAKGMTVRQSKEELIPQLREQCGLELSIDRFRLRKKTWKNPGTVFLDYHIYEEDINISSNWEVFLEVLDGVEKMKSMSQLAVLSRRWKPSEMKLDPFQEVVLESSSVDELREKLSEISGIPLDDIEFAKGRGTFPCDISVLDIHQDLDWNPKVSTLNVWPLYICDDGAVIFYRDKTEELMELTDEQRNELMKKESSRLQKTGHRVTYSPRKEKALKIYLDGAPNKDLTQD
How it was run: as §1

USP48 = target: T3, USP48 (UniProt Q86UV5)
T3 sequence (whole entry): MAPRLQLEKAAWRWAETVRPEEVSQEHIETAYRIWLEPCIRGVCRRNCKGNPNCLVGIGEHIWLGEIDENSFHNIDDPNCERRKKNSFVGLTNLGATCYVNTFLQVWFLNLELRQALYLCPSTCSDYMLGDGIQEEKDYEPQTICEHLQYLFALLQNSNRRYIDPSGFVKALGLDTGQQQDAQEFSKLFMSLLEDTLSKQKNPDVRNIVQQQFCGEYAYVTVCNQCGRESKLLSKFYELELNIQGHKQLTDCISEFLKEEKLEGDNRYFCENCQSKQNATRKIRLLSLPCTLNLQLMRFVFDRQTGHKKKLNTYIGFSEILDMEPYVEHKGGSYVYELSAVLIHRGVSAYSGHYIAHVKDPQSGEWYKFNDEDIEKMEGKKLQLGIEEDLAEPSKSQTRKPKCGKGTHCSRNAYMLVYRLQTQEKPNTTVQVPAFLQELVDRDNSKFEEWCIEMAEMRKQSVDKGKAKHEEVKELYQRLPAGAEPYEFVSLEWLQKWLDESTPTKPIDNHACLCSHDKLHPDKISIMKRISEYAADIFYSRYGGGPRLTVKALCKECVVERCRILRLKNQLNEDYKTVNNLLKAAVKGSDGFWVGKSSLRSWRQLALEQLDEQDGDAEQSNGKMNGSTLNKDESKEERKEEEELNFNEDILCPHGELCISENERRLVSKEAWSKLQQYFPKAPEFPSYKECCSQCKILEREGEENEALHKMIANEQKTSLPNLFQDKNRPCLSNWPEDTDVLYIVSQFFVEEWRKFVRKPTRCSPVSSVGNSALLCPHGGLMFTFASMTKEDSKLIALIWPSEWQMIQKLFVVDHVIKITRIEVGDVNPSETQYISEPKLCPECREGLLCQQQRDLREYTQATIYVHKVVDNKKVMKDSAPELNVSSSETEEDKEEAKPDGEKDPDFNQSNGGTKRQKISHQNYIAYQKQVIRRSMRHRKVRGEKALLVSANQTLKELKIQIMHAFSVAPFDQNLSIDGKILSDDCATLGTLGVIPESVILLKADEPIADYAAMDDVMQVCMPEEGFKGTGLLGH
How it was run: as §1

USP5 = target: T4, USP5 (UniProt P45974)
T4 sequence (whole entry): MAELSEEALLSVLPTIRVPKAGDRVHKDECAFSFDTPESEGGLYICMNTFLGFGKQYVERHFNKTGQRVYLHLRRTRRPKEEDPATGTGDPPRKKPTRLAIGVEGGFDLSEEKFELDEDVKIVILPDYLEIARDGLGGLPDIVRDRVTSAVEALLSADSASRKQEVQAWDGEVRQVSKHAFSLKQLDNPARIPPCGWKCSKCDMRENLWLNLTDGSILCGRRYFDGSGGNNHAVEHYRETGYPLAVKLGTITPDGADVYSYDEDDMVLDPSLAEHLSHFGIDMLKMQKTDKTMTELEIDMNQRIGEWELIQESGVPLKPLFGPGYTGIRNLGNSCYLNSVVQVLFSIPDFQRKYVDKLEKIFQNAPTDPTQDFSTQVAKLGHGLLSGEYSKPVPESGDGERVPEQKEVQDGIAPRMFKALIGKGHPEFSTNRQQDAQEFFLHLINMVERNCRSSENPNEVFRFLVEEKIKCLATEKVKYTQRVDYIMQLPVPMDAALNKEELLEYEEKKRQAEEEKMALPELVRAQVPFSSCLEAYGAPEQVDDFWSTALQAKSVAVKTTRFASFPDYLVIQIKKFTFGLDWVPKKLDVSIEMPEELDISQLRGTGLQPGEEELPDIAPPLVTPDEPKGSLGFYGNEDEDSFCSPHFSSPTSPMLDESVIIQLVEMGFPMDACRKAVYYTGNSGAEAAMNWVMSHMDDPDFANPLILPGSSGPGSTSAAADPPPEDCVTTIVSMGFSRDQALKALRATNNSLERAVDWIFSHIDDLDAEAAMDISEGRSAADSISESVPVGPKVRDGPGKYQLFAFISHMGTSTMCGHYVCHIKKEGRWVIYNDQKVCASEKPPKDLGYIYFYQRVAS
How it was run: as §1

USP54 = USP54 (UniProt Q70EL1)
How it was run: as §1

USP7 = USP7 (UniProt Q93009)
How it was run: as §1

USP8 = target: T5, USP8 (UniProt P40818)
T5 sequence (whole entry): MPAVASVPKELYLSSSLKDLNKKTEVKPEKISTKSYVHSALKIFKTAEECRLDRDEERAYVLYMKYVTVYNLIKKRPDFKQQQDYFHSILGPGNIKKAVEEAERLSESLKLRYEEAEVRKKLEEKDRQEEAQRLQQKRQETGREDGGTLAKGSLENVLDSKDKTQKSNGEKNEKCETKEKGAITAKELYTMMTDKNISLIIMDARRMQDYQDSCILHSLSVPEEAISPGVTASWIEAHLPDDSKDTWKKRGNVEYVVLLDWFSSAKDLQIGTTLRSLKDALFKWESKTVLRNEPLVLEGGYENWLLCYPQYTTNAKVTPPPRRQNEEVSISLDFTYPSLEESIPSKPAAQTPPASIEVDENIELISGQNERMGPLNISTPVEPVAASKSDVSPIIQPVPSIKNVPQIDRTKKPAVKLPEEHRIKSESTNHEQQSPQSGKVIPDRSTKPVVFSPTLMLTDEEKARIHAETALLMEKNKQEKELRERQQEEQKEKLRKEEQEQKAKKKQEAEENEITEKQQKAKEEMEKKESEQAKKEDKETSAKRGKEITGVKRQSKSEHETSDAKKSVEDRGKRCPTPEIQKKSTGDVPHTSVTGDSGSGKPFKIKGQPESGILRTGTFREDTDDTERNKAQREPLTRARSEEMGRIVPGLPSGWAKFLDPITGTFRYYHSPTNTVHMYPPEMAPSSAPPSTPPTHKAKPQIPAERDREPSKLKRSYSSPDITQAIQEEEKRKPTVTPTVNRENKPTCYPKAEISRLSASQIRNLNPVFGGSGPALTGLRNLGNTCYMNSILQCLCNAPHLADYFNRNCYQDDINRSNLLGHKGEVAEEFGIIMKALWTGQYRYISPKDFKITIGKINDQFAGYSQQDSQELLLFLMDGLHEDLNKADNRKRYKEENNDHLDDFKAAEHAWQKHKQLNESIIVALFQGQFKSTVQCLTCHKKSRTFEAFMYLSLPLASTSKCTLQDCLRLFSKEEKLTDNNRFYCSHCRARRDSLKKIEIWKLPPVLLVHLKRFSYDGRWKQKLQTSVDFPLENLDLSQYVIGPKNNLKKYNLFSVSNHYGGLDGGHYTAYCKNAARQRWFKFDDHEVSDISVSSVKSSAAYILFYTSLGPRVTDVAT
How it was run: as §1

Measured: log2 ratio of Biotin-Ahx-Ub-VS probe labelling

Chain of USP7 (Q93009 whole entry, looked up): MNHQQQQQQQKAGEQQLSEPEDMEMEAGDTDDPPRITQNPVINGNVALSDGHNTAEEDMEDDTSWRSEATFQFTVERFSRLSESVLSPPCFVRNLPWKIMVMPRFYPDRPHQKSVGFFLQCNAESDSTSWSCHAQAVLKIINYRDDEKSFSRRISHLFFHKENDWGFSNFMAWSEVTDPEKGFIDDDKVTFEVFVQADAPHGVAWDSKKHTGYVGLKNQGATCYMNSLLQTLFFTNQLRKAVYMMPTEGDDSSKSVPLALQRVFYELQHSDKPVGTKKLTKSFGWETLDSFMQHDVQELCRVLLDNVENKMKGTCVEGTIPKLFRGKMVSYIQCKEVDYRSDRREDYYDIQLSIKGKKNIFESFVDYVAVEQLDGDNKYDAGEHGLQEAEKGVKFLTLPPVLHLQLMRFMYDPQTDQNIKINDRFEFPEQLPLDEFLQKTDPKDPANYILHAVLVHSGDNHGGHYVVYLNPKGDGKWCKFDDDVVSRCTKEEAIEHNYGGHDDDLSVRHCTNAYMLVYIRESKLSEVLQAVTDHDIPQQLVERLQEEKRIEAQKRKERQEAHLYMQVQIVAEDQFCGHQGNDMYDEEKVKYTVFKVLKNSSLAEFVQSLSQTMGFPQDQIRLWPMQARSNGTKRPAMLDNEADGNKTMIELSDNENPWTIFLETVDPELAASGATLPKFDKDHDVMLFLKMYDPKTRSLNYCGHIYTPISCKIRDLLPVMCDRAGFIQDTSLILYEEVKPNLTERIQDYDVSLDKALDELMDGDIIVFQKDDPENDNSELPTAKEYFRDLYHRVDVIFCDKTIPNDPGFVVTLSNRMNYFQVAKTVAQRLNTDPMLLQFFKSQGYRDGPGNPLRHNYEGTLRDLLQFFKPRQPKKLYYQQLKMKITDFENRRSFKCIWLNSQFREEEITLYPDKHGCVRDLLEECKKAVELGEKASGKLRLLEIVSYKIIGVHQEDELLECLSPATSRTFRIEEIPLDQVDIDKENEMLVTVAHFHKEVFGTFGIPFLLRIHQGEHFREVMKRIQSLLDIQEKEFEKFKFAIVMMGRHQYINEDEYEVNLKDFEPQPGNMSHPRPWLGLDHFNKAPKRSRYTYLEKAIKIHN
Chain of USP54 (Q70EL1 whole entry): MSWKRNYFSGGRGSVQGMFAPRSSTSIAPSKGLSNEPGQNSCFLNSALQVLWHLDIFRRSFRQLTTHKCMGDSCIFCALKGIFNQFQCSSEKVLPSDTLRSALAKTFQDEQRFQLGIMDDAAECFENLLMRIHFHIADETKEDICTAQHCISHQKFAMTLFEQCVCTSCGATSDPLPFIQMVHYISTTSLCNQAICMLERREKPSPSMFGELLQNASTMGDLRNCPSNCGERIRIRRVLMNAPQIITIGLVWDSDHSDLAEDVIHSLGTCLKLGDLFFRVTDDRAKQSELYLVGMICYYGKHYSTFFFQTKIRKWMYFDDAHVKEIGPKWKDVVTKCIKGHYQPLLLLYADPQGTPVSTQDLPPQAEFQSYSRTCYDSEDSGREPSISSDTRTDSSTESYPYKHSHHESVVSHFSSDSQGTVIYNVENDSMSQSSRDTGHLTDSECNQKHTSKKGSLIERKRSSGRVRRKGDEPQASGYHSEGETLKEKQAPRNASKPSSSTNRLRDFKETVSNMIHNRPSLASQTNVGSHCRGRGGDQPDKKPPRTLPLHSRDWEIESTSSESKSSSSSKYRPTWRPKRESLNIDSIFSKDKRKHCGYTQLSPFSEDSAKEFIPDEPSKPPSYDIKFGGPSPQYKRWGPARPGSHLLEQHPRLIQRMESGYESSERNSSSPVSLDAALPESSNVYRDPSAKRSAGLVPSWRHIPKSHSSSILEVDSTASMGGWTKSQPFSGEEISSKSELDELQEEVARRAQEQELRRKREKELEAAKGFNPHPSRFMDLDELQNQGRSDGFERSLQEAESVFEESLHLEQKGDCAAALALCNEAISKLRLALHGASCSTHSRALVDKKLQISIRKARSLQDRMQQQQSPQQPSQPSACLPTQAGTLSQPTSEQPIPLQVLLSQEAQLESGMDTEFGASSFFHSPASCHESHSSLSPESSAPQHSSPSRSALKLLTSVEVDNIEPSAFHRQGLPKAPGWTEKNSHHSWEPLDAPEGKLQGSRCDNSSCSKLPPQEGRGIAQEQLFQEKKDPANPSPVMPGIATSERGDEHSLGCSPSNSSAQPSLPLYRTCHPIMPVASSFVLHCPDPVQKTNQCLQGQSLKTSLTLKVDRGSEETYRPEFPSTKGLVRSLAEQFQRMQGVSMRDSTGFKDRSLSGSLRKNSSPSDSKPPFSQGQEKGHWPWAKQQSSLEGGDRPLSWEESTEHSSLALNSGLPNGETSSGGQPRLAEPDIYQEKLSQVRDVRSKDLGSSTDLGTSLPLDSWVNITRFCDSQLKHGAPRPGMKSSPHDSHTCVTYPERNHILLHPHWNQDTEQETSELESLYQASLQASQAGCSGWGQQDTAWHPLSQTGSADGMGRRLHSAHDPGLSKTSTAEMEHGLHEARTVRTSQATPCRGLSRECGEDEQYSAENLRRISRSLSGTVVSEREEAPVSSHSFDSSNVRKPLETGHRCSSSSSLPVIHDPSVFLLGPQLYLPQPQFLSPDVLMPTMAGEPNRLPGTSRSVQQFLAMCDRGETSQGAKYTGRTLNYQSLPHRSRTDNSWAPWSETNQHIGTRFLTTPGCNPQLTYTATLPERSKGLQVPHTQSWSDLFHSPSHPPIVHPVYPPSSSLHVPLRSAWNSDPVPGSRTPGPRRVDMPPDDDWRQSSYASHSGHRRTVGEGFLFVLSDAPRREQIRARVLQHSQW
Chain of USP46 (P62068 whole entry): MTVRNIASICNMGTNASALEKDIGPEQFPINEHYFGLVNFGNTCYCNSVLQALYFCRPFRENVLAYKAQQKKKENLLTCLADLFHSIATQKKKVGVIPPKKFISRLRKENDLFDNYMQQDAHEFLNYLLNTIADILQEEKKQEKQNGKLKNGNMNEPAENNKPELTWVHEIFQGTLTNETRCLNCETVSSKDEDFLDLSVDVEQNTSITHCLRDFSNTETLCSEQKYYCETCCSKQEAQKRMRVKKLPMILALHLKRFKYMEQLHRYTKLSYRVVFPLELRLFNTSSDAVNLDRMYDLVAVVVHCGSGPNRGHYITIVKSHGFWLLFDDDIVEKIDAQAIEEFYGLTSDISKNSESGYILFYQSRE

C[C@H]1CN(C(=O)CCl)CCN1C(=O)c1cnn(C)c1.Cl
inactive: USP42 0.109 | USP46 -0.0724 | USP47 -0.522 | USP48 -0.436 | USP5 0.184 | USP54 -0.0291 | USP7 -0.353 | USP8 -0.184
